High-throughput results from PubChem BioAssay.
Not all results are given here.
aSyn UTR act – Activators working through SNCA 5'UTR binding (MLPCN). alpha-synuclein 5'UTR reporter, activators screen. activity score, % (tested at 7.5 µM), hits read low. actives 7.1% (n = 300,000); in the data active = activity score below about -60%
Numbers without * were called inactive.

SMILES	aSyn UTR act
COc1ccc(C(=O)NC(=S)NCC2CCCO2)cc1 (stereo not given)	-71.4*
CC(=O)c1cnc2c(-c3ccccc3)cnn2c1C	-68.2*
CC(C)N=C1NN=C(c2ccc(Cl)c(Cl)c2)CS1	-228.1*
Cc1cc(=O)oc2cc(NC(=O)c3ccc(OC(F)F)cc3)ccc12	-124.4*
CC1CCN(C(=O)CSCC(=O)Nc2nc(-c3cccs3)cs2)CC1	-89.3*
OCc1ccccc1OCCCOc1cccc2cccnc12	-82.8*
CCc1c(C)sc(NC(=O)c2cc(C)on2)c1C#N	-103.2*
COc1ccc(-c2cn(Cc3ccc(C(=O)c4ccccc4)cc3)nn2)cc1	-161.5*
CCN(CC)S(=O)(=O)c1cccc(C(=O)Nc2ccc(Cl)cn2)c1	-76.1*
O=C(Cc1ccc(Br)cc1)Nc1ncc([N+](=O)[O-])s1	-104.6*
Fc1ccc(C(CCCn2nnc(-c3cccnc3)n2)c2ccc(F)cc2)cc1	-102.6*
CCn1c(/C=C/c2ccccc2Cl)nc2ccccc2c1=O	-191.2*
COc1cc(CNc2ccc(NC(C)=O)cc2)ccc1OCc1ccccc1C	-121.5*
Cc1cccc2c3nc4ccccc4nc3n(C)c12	-77.9*
COc1ccccc1N1CCN(/N=C/C=C\c2ccco2)CC1	-135.7*
O=C(NNC(=O)c1ccccc1O)c1ccc(Cl)cc1	-80.9*
COc1ccccc1/C=N/NC(=Nc1ccc(C)cc1)c1nc2ccccc2s1	-99.1*
N=C1C(c2nc3ccccc3[nH]2)=C(O)CN1c1ccccc1	-292.9*
O=C(COCc1cc(-c2ccc3c(c2)OCO3)on1)N1CCCCC1	-90.0*
Cc1csc(N/N=C/c2ccccc2F)n1	-200.5*
CCc1ccccc1NC(=O)c1cccc(NC(=O)/C=C/c2ccco2)c1	-100.0*
CC1CCC2(CC1)NC(=O)N(NC(=O)CCl)C2=O (stereo not given)	-77.1*
Cc1sc(NC(=O)C2C3CCC(O3)C2C(=O)O)nc1-c1ccc(CC(C)C)cc1 (stereo not given)	-139.2*
COc1ccccc1N1CCN(/N=C/c2ccc(C(=O)O)cc2)CC1	-128.5*
CC1=CC(C)(C)Nc2ccccc21	91.8
SMILES	aSyn UTR act
CC(C)Oc1ccc(C(=O)Nc2ccc([N+](=O)[O-])cc2)cc1	-211.5*
COc1ccc2nc(NC(=O)c3cccs3)sc2c1	-78.3*
Cc1cccc(-n2cnc(C(=O)NC3CCCCCC3)c2)n1	-100.9*
O=C(Nc1ccccc1)c1ccc2snnc2c1	-78.8*
O=C(c1ccc([N+](=O)[O-])o1)N1CCc2ccccc21	-190.3*
CC(=O)n1cc(N(C(=O)CCl)c2ccc(Cl)cc2)c2ccccc21	102.8
CS(=O)(=O)NNC(=O)Cn1nnc(-c2ccc(OCc3ccccc3Cl)cc2)n1	-106.7*
Cc1ccccc1C(=O)O/N=C(\N)c1ccc([N+](=O)[O-])cc1	-126.6*
COc1ccccc1CCC(=O)Nc1ncc(C)s1	-82.5*
Cc1nc2cc(-c3ccccc3)[nH]n2c(=O)c1C	-113.9*
CNC(=O)C(=O)Nc1nc(C23CC4CC(CC(C4)C2)C3)cs1	-128.8*
Cc1csc(NC(=O)c2ccc(S(=O)(=O)N3CCCC3)cc2)n1	-62.3*
Cc1ccc(NC(=S)NC(=O)C2CCC2)cc1C	-95.4*
c1cncc(-c2nc3c(ccc4ccccc43)[nH]2)c1	-192.6*
Cc1c2ccccc2nc2c(F)c(N(C)C)c(F)c(F)c12	-77.8*
COc1ccc2c(c1)CCc1c(C(=O)N(C)c3ccccc3)noc1-2	-131.7*
COc1cc(/C=N/NC(=O)c2ccncc2)ccc1OCC(=O)Nc1cccc([N+](=O)[O-])c1	-111.4*
Cc1ccc(NC(=O)CC(=O)c2ccccc2)cc1C	-116.7*
FC(F)(F)c1cccc(N2Cc3ccccc3C2)c1	-71.9*
c1ccc(-c2ccc(-c3ccncn3)cc2)cc1	-78.0*
C/C(=N\Nc1ccc([N+](=O)[O-])cc1)c1ccc2c(c1)OCO2	-118.5*
Cc1ccc(-n2c(C)cc(C(=O)COC(=O)c3ccc[nH]c3=O)c2C)cc1	-122.3*
CCC(=O)Nc1nnc(-c2cccs2)s1	-67.7*
COc1ccc(/C(N)=N/OC(=O)CSc2ccccc2)cc1	-162.4*
c1ccc(-c2csc(-c3cccnc3)n2)cc1	-77.5*
SMILES	aSyn UTR act
Cc1nc(NC(=O)c2oc3ccccc3c2C)sc1C(=O)N(C)C	-192.5*
CC(=O)Nc1ccc2nc(NC(=O)c3cccnc3)sc2c1	-91.6*
O=C(Nc1ccc(N2CCN(C(=O)c3ccccc3F)CC2)cc1)c1cncc(Br)c1	-73.7*
Cc1nc(Cl)sc1C(=O)Nc1ccccc1	-66.6*
CC(=O)c1sc(NC(=O)C2COc3ccccc3O2)nc1C (stereo not given)	61.8
CCOc1ccc(-c2noc(CCC(=O)O)n2)cc1	60.5
N/C(=N\OC(=O)c1cccc2ccccc12)c1cccnc1	-184.0*
COc1cccc(C(=O)NC(=O)Nc2cc(C)[nH]n2)c1	-139.9*
Cc1nn(-c2nc3ccccc3s2)c(C)c1Oc1ccccc1O	-77.0*
CNC1=C(N(C(C)=O)c2ccc(Br)cc2)C(=O)c2ccccc2C1=O	110.9
CC(C)(C)NC(=S)NNC(=O)c1ccc2ncccc2c1	-133.8*
CC(=O)Nc1cccc(C(=O)NCCc2ccco2)c1	-75.7*
COc1ccc(N2CS(=O)(=O)/C(=C/N(C)C)C2=O)cc1	-92.9*
CCCOC1CCCN(C(=O)c2cc(COc3c(F)cccc3F)on2)C1 (stereo not given)	-135.6*
COc1ccccc1Nc1nc2ccccc2n1C	-121.7*
Cc1ccc(-c2cc(-c3ccccc3Cl)[nH]n2)c(O)c1	-220.7*
CCC(=O)NC(c1cccs1)c1cc(Cl)c2cccnc2c1O (stereo not given)	86.2
CCC(Sc1nnnn1C)C(=O)Nc1ccc(C(C)=O)cc1 (stereo not given)	-73.4*
Oc1[nH]c2ccccc2c1N=Nc1cccc(Cl)c1	-87.0*
Cn1c2ccccc2c(=O)c2cc(C#Cc3ccccn3)ccc21	-127.0*
O=C(CSc1ccccc1)NC1CCCCCC1	-81.8*
CCOC(=O)c1nn(-c2ccc3ccccc3c2)cc1O	-133.7*
Cc1ccc(N2C(=O)Nc3cc(Cl)c(Cl)cc3N2O)cc1Cl	-99.4*
O=C(N/N=C/c1cccc(F)c1)c1cc(-c2ccco2)nc2ccccc12	-120.2*
COc1cc(C)ccc1OCCCOc1ccccc1Br	-149.0*
SMILES	aSyn UTR act
Cc1csc(NC(=O)CSc2ncc(-c3ccccc3)[nH]2)n1	-96.9*
C/C(=N\NC(=O)c1ccc(C)cc1)c1c(C)[nH]n(-c2ccccc2)c1=O	66.8
O=C(Nc1ccc(Cl)cn1)c1ccc(COc2ccccc2Br)o1	-116.7*
O=C(N/N=C/c1ccccc1F)c1cccc2ccccc12	-87.3*
CC(=O)Nc1nc(-c2ccc3c(c2)CCN3C(=O)C2CC2)c(C)s1	-254.8*
O=C(NC1=NCCS1)c1csc2ccccc12	-183.0*
O=[N+]([O-])c1cccnc1NCCNc1ncc(C(F)(F)F)cc1Cl	-178.3*
CN(C)C(=O)c1ccc2c(c1[N+](=O)[O-])C(=O)c1ccccc1C2=O	-116.4*
O=[N+]([O-])c1ccc(/C=N/Nc2nc3ccccc3o2)cc1	-186.4*
O=C(Nc1ccccc1)N(O)c1ccc(Cl)cc1	-121.7*
